Records with an inconclusive call do not appear. Active and inactive are the calls of the source. Unless noted, the call rests on the fitted dose curve; in most records, active means well fitted curve in the direction sought with a large enough effect in the repeat runs; inconclusive means weak or mixed curves; inactive means no such curve, though single readings can be large; an effect the other way counts as inactive or inconclusive.
Tests used:
[1] = qHTS assay to identify small molecule agonists of the peroxisome proliferator-activated receptor delta (PPARd) signaling pathway - cell viability counter screen (AID 743211); settings: PPARd-bla HEK293H viability, CellTiter-Glo luminescence, 17 h; series mostly up to 62.6 µM; further: on the % scale 0 is the no-effect control and ±100 the full control effect; nearly all actives have a fitted effect of over 55% in size
How it was run: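 Following 5 h plating at 37 C and 5% CO2, PPARd UAS-bla HEK293H cells took up test compounds for 17 h. Viability was quantified by luminescence 30 min after CellTiter-Glo addition at room temperature.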

[2] = qHTS assay to identify small molecule antagonists of the peroxisome proliferator-activated receptor delta (PPARd) signaling pathway - cell viability counter screen (AID 743213); settings: PPARd-bla HEK293H viability, CellTiter-Glo luminescence, 17 h; series mostly up to 62 µM; further: on the % scale 0 is the no-effect control and ±100 the full control effect; nearly all actives have a fitted effect of over 50% in size
How it was run: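 In this counter screen, HEK293H cells carrying a UAS-beta-lactamase reporter are co-treated with test compounds and 300 nM L165041 (final) for 17 h at 37 C; cell viability is quantified by CellTiter-Glo luminescence.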

[3] = target: Bile acid receptor (Homo sapiens) (UniProt Q96RI1); assay: qHTS assay to identify small molecule antagonists of the farnesoid-X-receptor (FXR) signaling pathway (AID 743217; active means well fitted inhibition curve with a large enough effect in the signal ratio in the repeat runs, not every such curve was filed as active; the % refers to the signal ratio; further: on the % scale 0 is the no-effect control and ±100 the full control effect); settings: HEK293T FXR-UAS-bla, beta-lactamase ratio, CDCA-stimulated, 16 h; series mostly up to 62.6 µM
How it was run: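 GeneBLAzer FXR-UAS-bla HEK 293T, CDCA-stimulated (50 uM final). Compound treatment 16 h, 37 °C. Detection: beta-lactamase cleavage of B/G FRET substrate, fluorescence.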

[4] = qHTS assay to identify small molecule agonists of the farnesoid-X-receptor (FXR) signaling pathway - cell viability counter screen (AID 743218); settings: FXR-bla HEK293T viability, CellTiter-Glo luminescence, 16 h; series mostly up to 62.6 µM; further: on the % scale 0 is the no-effect control and ±100 the full control effect; nearly all actives have a fitted effect of over 45% in size
How it was run: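 Parallel cytotoxicity test: compound-treated (16 h, 37 C) HEK 293T FXR-bla reporter cells were lysed with CellTiter-Glo and luminescence recorded.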

[5] = target: Bile acid receptor (Homo sapiens) (UniProt Q96RI1); assay: qHTS assay to identify small molecule agonists of the farnesoid-X-receptor (FXR) signaling pathway (AID 743220; active means well fitted activation curve with a large enough effect in the signal ratio in the repeat runs, not every such curve was filed as active; the % refers to the signal ratio; further: on the % scale 0 is the no-effect control and ±100 the full control effect); settings: HEK293T FXR-UAS-bla, beta-lactamase FRET ratio, 16 h; series mostly up to 62.6 µM
How it was run: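 Beta-lactamase reporter under UAS control in GeneBLAzer FXR HEK 293T cells (5000/well) measured with LiveBLAzer FRET substrate after 2 h at room temperature. Compound exposure lasted 16 h at 37C.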

[6] = qHTS assay to identify small molecule antagonists of the farnesoid-X-receptor (FXR) signaling pathway - cell viability counter screen (AID 743221; active means well fitted cell-killing curve with a large enough effect in the repeat runs, not every such curve was filed as active; further: on the % scale 0 is the no-effect control and ±100 the full control effect; nearly all actives have a fitted effect of over 50% in size); settings: FXR-bla HEK293T viability, CellTiter-Glo luminescence, 16 h; series mostly up to 62.6 µM
How it was run: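 Compound effects on cell number were measured as CellTiter-Glo luminescence in HEK 293T cells expressing FXR-UAS-bla, after 16 h at 37 C with 50 uM CDCA (final).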

[7] = target: Vitamin D3 receptor (Homo sapiens) (UniProt P11473); assay: qHTS assay to identify small molecule agonists of the vitamin D receptor (VDR) signaling pathway (AID 743222; calls by dose curve; further: on the % scale 0 is the no-effect control and ±100 the full control effect); settings: HEK293T VDR-UAS-bla, beta-lactamase FRET ratio, 16 h; series mostly up to 63.5 µM
How it was run: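 In VDR-bla cells, compound-induced beta-lactamase expression is quantified by FRET substrate fluorescence. Treatment lasts 16 h at 37C; substrate develops 2 h at room temperature.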

[8] = target: Vitamin D3 receptor (Homo sapiens) (UniProt P11473); assay: qHTS assay to identify small molecule antagonists of the vitamin D receptor (VDR) signaling pathway (AID 743223; active means well fitted inhibition curve with a large enough effect in the signal ratio in the repeat runs, not every such curve was filed as active; the % refers to the signal ratio; further: on the % scale 0 is the no-effect control and ±100 the full control effect); settings: VDR-UAS-bla HEK293T, beta-lactamase FRET ratio, 16 h; series mostly up to 61 µM
How it was run: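 Beta-lactamase activity in VDR-bla cells is measured by FRET substrate fluorescence (2 h, room temperature) after cells spend 16 h at 37C with test compound and 3 nM final 1alpha,25-dihydroxyvitamin D3.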

[9] = qHTS assay to identify small molecule agonists of the vitamin D receptor (VDR) signaling pathway - cell viability counter screen (AID 743224); settings: VDR-bla HEK293T viability, CellTiter-Glo luminescence, 16 h; series mostly up to 62.6 µM; further: on the % scale 0 is the no-effect control and ±100 the full control effect; nearly all actives have a fitted effect of over 50% in size
How it was run: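 Plated VDR-bla cells (4 h, 37C) received compound, incubated 16 h, then LiveBLAzer substrate 2 h RT; CellTiter-Glo added afterwards, luminescence read at 30 min.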

[10] = qHTS assay to identify small molecule antagonists of the vitamin D receptor (VDR) signaling pathway - cell viability counter screen (AID 743225); settings: VDR-bla HEK293T viability, CellTiter-Glo luminescence, 16 h; series mostly up to 61 µM; further: on the % scale 0 is the no-effect control and ±100 the full control effect; nearly all actives have a fitted effect of over 50% in size
How it was run: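 In this counter screen, VDR-bla HEK 293T cells receive test compound plus 3 nM final calcitriol for 16 h at 37C. Room-temperature steps of 2 h with the beta-lactamase substrate, then 30 min with CellTiter-Glo, precede the luminescence read.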

[11] = qHTS assay to identify small molecule agonists of the NFkB signaling pathway (AID 1159509; active means well fitted curve in the direction sought with a large enough effect in the signal ratio in the repeat runs, not every such curve was filed as active; the % refers to the signal ratio; further: on the % scale 0 is the no-effect control and ±100 the full control effect); settings: NFkB-bla ME-180 cells, beta-lactamase FRET ratio, 5 h; series mostly up to 61 µM
How it was run: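 ME-180 NFkB-bla, 2,000 cells/well, overnight plating; cpd pinned in DMSO, 5 h 37 C; B/G FRET substrate 1.5 h RT; ex 405, em 460/530 nm.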

[12] = qHTS assay to identify small molecule agonists of the NFkB signaling pathway - cell viability counter screen (AID 1159515; calls by dose curve; further: on the % scale 0 is the no-effect control and ±100 the full control effect; nearly all actives have a fitted effect of over 55% in size); settings: NFkB-bla ME-180 viability, CellTiter-Glo luminescence, 5 h; series mostly up to 61 µM
How it was run: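 Using the same wells as the NFkB reporter read, ME-180 NFkB-bla cells given compounds for 5 hr were assessed for viability via CellTiter-Glo, with luminescence taken after a 30 min room-temperature incubation.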

[13] = qHTS assay to identify small molecule agonists of the endoplasmic reticulum stress response signaling pathway (AID 1159516; active means well fitted activation curve with a large enough effect in the signal ratio in the repeat runs, not every such curve was filed as active; the % refers to the signal ratio; further: on the % scale 0 is the no-effect control and ±100 the full control effect); settings: ESRE-bla HeLa, ER stress beta-lactamase reporter, 5 h; series mostly up to 61 µM
How it was run: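 An ESRE-bla HeLa cell assay: compounds were pin-transferred from DMSO onto overnight-plated cells and left 5 hr at 37 C. Substrate was then loaded for 2 hr at room temperature before reading fluorescence at 460 nm and 530 nm.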

[14] = qHTS assay to identify small molecule agonists of the endoplasmic reticulum stress response signaling pathway - cell viability counter screen (AID 1159517; calls by dose curve); settings: ESRE-bla HeLa viability, CellTiter-Glo luminescence, 5 h; series mostly up to 61 µM
How it was run: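 CellTiter-Glo was added to wells already read for beta-lactamase FRET, and luminescence was recorded 30 min later. Cells: ESRE-bla HeLa, 1,500 per well, compound exposure 5 hr at 37 C.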

[15] = qHTS assay to identify small molecule antagonists of the retinoid-related orphan receptor gamma (ROR-gamma) signaling pathway - cell viability counter screen (AID 1159520); settings: Tet-on RORgamma CHO cells viability, ATP luminescence, 16 h; series mostly up to 92.4 µM
How it was run: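 Tet-on ROR gamma CHO cells (1,000/well) were plated 4 hr, given compounds in DMSO for 2 hr at 37 C, then induced with 1 uM final doxycycline for 16 hr. Viability was read as ATP by CellTiter-Glo luminescence after 30 min.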

[16] = target: Nuclear receptor ROR-gamma (Homo sapiens) (UniProt P51449); assay: qHTS assay to identify small molecule antagonists of the retinoid-related orphan receptor gamma (ROR-gamma) signaling pathway (AID 1159521); settings: Tet-on RORgamma CHO cells, RORE-luciferase, 16 h; series mostly up to 92.4 µM
How it was run: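 Screening format: cell-based luciferase reporter in CHO cells with doxycycline-inducible RORγ. Compound pre-exposure lasts 2 h, doxycycline is 1 uM final, induction runs 16 h at 37 C, and ONE-Glo luminescence is read.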

[17] = qHTS assay to identify small molecule agonists of the AP-1 signaling pathway - cell viability counter screen (AID 1159525; calls by dose curve; further: nearly all actives have a fitted effect of over 55% in size); settings: ME-180 AP-1-bla cells viability, ATP luminescence, 5 h; series mostly up to 76.8 µM
How it was run: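 ME-180 AP-1-bla, 2500 cells/well, Opti-MEM + 0.5% dialyzed FBS; overnight 37 °C; cpd 15-pt titration, 5 h 37 °C; CellTiter-Glo 30 min RT; luminescence read; normalised to TOAB and DMSO controls.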

[18] = qHTS assay to identify small molecule agonists of the AP-1 signaling pathway (AID 1159526; calls by dose curve; further: on the % scale 0 is the no-effect control and ±100 the full control effect); settings: ME-180 (cervical carcinoma) AP-1-bla reporter, beta-lactamase FRET ratio, 5 h; series mostly up to 76.8 µM
[19] = target: Peroxisome proliferator-activated receptor delta (Homo sapiens) (UniProt Q03181); assay: qHTS assay to identify small molecule antagonists of the peroxisome proliferator-activated receptor delta (PPARd) signaling pathway (AID 743215; active means well fitted inhibition curve with a large enough effect in the signal ratio in the repeat runs, not every such curve was filed as active; the % refers to the signal ratio); settings: HEK293H PPARd-UAS-bla, beta-lactamase FRET ratio, antagonist, 17 h; series mostly up to 62 µM
How it was run: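 HEK293H UAS-bla, PPARd; agonist L165041 300 nM final with cpd in DMSO; 37 C 17 h; FRET substrate, RT 2 h; fluorescence intensity.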

[20] = target: Peroxisome proliferator-activated receptor delta (Homo sapiens) (UniProt Q03181); assay: qHTS assay to identify small molecule agonists of the peroxisome proliferator-activated receptor delta (PPARd) signaling pathway (AID 743212; calls by dose curve; further: on the % scale 0 is the no-effect control and ±100 the full control effect); settings: HEK293H PPARd-UAS-bla, beta-lactamase FRET ratio, 17 h; series mostly up to 62.6 µM
How it was run: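 A PPARd-bla HEK293H line with beta-lactamase under an Upstream Activator Sequence is treated with compounds at 37 C. Substrate loading for 2 h at room temperature precedes the fluorescence measurement.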

Sequence of Peroxisome proliferator-activated receptor delta (Homo sapiens) (Q03181 whole entry, looked up): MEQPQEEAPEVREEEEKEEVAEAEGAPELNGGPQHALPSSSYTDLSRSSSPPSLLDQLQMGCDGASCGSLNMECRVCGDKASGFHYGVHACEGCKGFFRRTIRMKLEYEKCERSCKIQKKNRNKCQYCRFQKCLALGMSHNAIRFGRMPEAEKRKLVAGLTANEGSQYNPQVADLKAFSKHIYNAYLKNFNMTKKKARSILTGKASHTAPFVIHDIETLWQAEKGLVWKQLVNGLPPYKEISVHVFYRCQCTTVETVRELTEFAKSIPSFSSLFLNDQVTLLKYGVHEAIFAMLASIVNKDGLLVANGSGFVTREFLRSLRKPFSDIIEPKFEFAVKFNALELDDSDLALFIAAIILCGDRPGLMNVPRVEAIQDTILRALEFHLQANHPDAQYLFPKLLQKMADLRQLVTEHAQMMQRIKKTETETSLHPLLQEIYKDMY
Sequence of Vitamin D3 receptor (Homo sapiens) (P11473 whole entry, looked up): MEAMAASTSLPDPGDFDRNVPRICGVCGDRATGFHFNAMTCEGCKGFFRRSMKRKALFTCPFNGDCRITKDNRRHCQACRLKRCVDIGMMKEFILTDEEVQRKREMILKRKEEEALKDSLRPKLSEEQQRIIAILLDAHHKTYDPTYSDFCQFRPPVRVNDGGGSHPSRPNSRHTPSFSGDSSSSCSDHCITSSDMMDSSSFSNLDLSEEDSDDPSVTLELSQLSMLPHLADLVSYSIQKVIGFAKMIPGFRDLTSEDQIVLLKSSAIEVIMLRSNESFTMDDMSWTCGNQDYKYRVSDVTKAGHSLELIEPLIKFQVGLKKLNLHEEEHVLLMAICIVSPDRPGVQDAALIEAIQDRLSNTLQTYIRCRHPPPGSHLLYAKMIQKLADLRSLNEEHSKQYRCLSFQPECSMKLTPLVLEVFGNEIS
Sequence of Bile acid receptor (Homo sapiens) (Q96RI1 whole entry, looked up): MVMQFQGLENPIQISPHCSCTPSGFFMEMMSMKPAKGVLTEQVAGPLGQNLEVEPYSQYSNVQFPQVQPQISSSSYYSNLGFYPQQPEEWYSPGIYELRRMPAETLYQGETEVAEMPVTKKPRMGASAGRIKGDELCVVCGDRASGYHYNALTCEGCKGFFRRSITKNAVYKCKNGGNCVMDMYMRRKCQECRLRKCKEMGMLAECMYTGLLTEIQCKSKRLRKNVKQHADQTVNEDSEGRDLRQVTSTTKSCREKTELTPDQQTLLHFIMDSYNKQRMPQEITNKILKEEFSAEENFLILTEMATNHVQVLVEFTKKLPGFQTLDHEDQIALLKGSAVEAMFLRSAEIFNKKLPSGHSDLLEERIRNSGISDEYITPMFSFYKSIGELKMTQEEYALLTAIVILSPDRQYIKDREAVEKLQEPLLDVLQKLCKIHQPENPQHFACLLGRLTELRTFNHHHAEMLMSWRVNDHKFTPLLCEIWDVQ

Nc1ccc2cc(S(=O)(=O)O)cc(O)c2c1
inactive: outcome [1] | outcome [2] | Potency [3] | Potency [4] | Potency [5] | outcome [6] | outcome [7] | outcome [8] | Potency [9] | outcome [10] | outcome [11] | outcome [12] | outcome [13] | Potency [14] | outcome [15] | outcome [16] | outcome [17] | outcome [18]

O=C(O)c1cc(Cl)cc([N+](=O)[O-])c1Cl
inactive: outcome [1] | outcome [2] | Potency [3] | Potency [4] | Potency [5] | outcome [6] | outcome [7] | outcome [8] | Potency [9] | outcome [11] | outcome [12] | outcome [13] | Potency [14] | outcome [15] | outcome [16] | outcome [17] | outcome [18]

N[C@@H](CCC(=O)N[C@@H](CS)C(=O)NCC(=O)O)C(=O)O
inactive: outcome [1] | outcome [2] | Potency [4] | outcome [6] | outcome [7] | outcome [8] | Potency [9] | outcome [10] | outcome [11] | outcome [12] | outcome [13] | Potency [14] | activity, negative = cytotoxicity [15] 4.19% [at 19 µM] | activity change, negative = inhibition [16] -1.88% [at 19 µM] | viability change, negative = cytotoxic [17] 4.13% [at 15.8 µM] | activation [18] 1.13% [at 15.8 µM]

Nc1cccc(O)c1
inactive: outcome [1] | outcome [19] | Potency [4] | Potency [5] | outcome [6] | outcome [7] | outcome [8] | outcome [11] | outcome [12] | outcome [13] | Potency [14] | outcome [15] | outcome [16] | outcome [17] | outcome [18]

CC(C)c1ccc2cc(C(C)C)ccc2c1
inactive: outcome [1] | outcome [2] | Potency [4] | outcome [6] | outcome [7] | outcome [8] | Potency [9] | outcome [10] | outcome [11] | outcome [12] | outcome [13] | Potency [14] | outcome [15] | outcome [16] | outcome [17] | outcome [18]

CCCCCCCC/C=C\CCCCCCCC(=O)OCCCC
inactive: outcome [20] | outcome [2] | outcome [19] | Potency [3] | Potency [4] | Potency [5] | outcome [6] | outcome [7] | Potency [9] | outcome [10] | outcome [11] | outcome [12] | outcome [13] | Potency [14] | activity, negative = cytotoxicity [15] -6.58% [at 19 µM] | activity change, negative = inhibition [16] 12% [at 19 µM] | viability change, negative = cytotoxic [17] -3.05% [at 15.8 µM] | activation [18] -1.59% [at 15.8 µM]

O=C(OCC(O)CO)c1ccccc1Nc1ccnc2c(C(F)(F)F)cccc12 (stereo unspecified)
inactive: outcome [1] | outcome [2] | Potency [4] | Potency [5] | outcome [6] | outcome [7] | Potency [9] | outcome [10] | outcome [11] | outcome [12] | outcome [13] | Potency [14] | outcome [15] | outcome [16] | outcome [17] | outcome [18]

— PubChem BioAssay (Tox21)
